A selection: hits, their analogues and other compounds. The true share with any hit is near 6.9%.
PLK1 PBD inh: qHTS for Inhibitors of PLK1-PDB (polo-like kinase 1 - polo-box domain): Primary Screen. Plk1 PBD binding of FITC phosphopeptide, fluorescence polarization. hit rate 2.8% among 360,000. Potency, µM, inactives show max response, negative = inhibition, usual class: inhibitors. AID 720504, 2013. Serine/threonine-protein kinase PLK1 (Homo sapiens), P53350; further: series mostly up to about 57 µM; on the % scale 0 is the no-effect control and ±100 the full control effect; nearly all actives have a fitted effect of over 65% in size
L3MBTL1 block: qHTS Assay for the Inhibitors of L3MBTL1; Lethal(3)malignant brain tumor-like protein 1 (Homo sapiens), Q9Y468; AlphaScreen L3MBTL1–H3K9me1 peptide binding; Potency, µM (titrated, usually from 57.1 µM), for the others: top-dose activity, negative = inhibition, usual class: inhibitors; hit rate 0.66% among 230,000; AID 485360, 2010; further: on the % scale 0 is the no-effect control and ±100 the full control effect; nearly all actives have a fitted effect of over 60% in size
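Displacement of a biotinylated histone H3(1-15) peptide monomethylated at Lys9 (75 nM) from L3MBTL1 (50 nM) was measured by AlphaScreen after a 30 min room-temperature compound incubation; cefsulodin titration served as intraplate control.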
JMJD2A Tudor: qHTS Assay for Inhibitors of JMJD2A-Tudor Domain; AID 504339, 2011; Potency, µM (doses to about 114 µM), for inactives: at the top dose activity change, negative = inhibition, usual class: inhibitors; Lysine-specific demethylase 4A (Homo sapiens), O75164; hit rate 4.4% among 390,000; AlphaScreen JMJD2A-Tudor / H3K4me3 peptide binding; further: on the % scale 0 is the no-effect control and ±100 the full control effect; nearly all actives have a fitted effect of over 50% in size
Target sequence (O75164 whole entry, looked up, the tested form may be a part): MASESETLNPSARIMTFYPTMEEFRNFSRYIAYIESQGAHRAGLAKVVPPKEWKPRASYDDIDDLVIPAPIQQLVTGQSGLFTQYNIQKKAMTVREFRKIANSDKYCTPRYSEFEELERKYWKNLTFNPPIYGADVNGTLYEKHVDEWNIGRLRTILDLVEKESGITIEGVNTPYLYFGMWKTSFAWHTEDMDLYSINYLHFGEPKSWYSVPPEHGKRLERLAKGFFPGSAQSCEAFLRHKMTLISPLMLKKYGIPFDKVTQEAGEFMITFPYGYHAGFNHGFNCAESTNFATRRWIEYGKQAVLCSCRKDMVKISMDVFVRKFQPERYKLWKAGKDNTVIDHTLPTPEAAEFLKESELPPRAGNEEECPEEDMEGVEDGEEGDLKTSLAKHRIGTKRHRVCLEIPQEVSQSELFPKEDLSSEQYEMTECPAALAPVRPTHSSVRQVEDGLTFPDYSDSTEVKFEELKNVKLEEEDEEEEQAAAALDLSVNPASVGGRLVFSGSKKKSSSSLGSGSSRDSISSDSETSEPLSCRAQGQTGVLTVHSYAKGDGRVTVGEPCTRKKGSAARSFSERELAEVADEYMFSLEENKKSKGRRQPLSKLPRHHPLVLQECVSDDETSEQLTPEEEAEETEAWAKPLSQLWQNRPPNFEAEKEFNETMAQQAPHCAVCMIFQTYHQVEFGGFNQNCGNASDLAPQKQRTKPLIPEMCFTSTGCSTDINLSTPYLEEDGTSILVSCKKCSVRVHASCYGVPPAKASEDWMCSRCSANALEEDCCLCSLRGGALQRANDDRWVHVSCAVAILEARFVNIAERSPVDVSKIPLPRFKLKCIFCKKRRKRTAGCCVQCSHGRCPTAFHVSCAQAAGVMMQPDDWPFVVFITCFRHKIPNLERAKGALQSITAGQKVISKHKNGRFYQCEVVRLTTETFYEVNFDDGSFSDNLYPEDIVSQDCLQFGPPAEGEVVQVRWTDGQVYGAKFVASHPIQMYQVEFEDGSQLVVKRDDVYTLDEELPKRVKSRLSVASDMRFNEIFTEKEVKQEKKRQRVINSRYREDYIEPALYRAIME
VDR inh: Inhibitors of the vitamin D receptor (VDR): qHTS; VDR-SRC2-3 peptide fluorescence polarization, 2 h; Potency, µM, inactives show max response, negative = inhibition, hits mostly inhibitors; hit rate 0.93% among 400,000; further: on the % scale 0 is the no-effect control and ±100 the full control effect
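Inhibition of the VDR/SRC2-3 peptide interaction is quantified by fluorescence polarization. Compounds (23 nl, pintool) incubate with the reagents for 2 hours at ambient room temperature.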
HP1b binding inh: HTS for Inhibitors of HP1-beta Chromodomain Interactions with Methylated Histone Tails. AID 540317, 2011. Potency, µM (titrated, usually from 114 µM), inactives show at the top dose activity change, negative = inhibition, most hits filed as inhibitors. hit rate 0.56% among 390,000. Chromobox protein homolog 1 (Homo sapiens), P83916. AlphaScreen HP1-beta / biotin-H3K9me3 peptide binding; further: nearly all actives have a fitted effect of over 70% in size
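Compound inhibition of the preformed complex between 50 nM HP1-beta and 50 nM biotinylated H3K9me3 peptide was read by AlphaScreen. Buffer was PBS pH 7.4 with 0.01% Tween-20. Incubations ran 30 min at room temperature, with 10 ug/mL donor/acceptor beads.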
BAZ2B block: qHTS Assay for Inhibitors of BAZ2B; AlphaScreen BAZ2B-H3K14Ac peptide displacement; AID 504333, 2011; Potency, µM (series often up to 114 µM), inactives show at the highest dose activity change, negative = inhibition, usual class: inhibitors; hit rate 4.4% among 360,000; Bromodomain adjacent to zinc finger domain protein 2B (Homo sapiens), Q9UIF8; further: on the % scale 0 is the no-effect control and ±100 the full control effect; nearly all actives have a fitted effect of over 60% in size
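Protein-peptide AlphaScreen: BAZ2B 50 nM, b-H3K14Ac 50 nM, 1x PBS pH 7.4 + 0.01% Tween-20. Preincubation 30 min RT; cpd 30 min RT (top 110 uM); beads 20 min RT, light-protected.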
* marks the source's active call; other numbers are inactive results; ? = inconclusive; nt = no result shown; ! = a repeat was not active; [ ] = another dose, or the depositor's remark. The call rests on the fitted dose curve; in most records, active means well fitted curve in the direction sought with a large enough effect; inconclusive means small, poorly fitted or top-dose-only effect, or another doubt; inactive means no such curve, though single readings can be large; an effect the other way counts as inactive or inconclusive. Potency means the concentration at half of the fitted maximal effect.

SMILES	PLK1 PBD inh	L3MBTL1 block	JMJD2A Tudor	VDR inh	HP1b binding inh	BAZ2B block
O=C(COC(=O)/C=C/c1cccc([N+](=O)[O-])c1)NCc1ccco1	-2.0%	-13.1%	-23.2%	-10.6%	11.9%	70.8µM*
CCn1c2ccccc2c2cc(CN3CCN(Cc4ccccc4F)CC3)ccc21	nt	nt	3.98µM*	-8.4%	?	15.8µM*
COC(=O)c1ccc(-c2noc(CN(Cc3nccn3C)C(C)C)n2)cc1	16.8µM*	-0.5%	-14.3%[11.4 µM]	-24.4%	-13.2%	-30.9%
Cc1ccccc1NC(=O)CSc1nc(-c2ccccc2)cn1-c1ccccc1F	nt	nt	?	1.4%	-16.8%	?
Cc1cc2nc(CSc3ccccc3)cc(=O)n2[nH]1	21.2µM*	nt	?	12.8%	-10.9%	-8.2%
Cc1ccc(NC(=O)CSc2ccc(C(N)=O)cc2[N+](=O)[O-])cc1	-9.8%	-3.1%	-12.8%	-19.2%	19.8%	1.7%
CN(C)c1ccc(N=c2sc3ccccc3n2C)cc1	-11.2%	nt	10µM*	-8.9%	10µM*	7.94µM*
Nc1cc(N)cc(-c2nc3ccccc3[nH]2)c1	-1.8%	-23.6%	?	-1.2%	-36.2%	44.7µM*
Cc1ccc(SCC(=O)NC(=O)Nc2ccc3c(c2)OCCO3)cc1C	-0.9%	-6.2%	4.3%	-0.8%	30.0%	4.2%
N#Cc1nc(Nc2cc(F)cc(F)c2)c2ncn(CCO)c2n1	nt	nt	-11.3%	nt	nt	nt
CCN(CC)S(=O)(=O)c1ccc(NC(=O)[C@H](CCSC)N2Cc3ccccc3C2=O)cc1	nt	nt	-19.9%	2.0%	15.4%	-27.5%
Fc1ccc(-n2ncc3c(NC4CCCCCC4)ncnc32)cc1	nt	nt	11.3%	10.5%	52.1%	17.7%
CCN(CC)c1ccc(-n2nc3cc(C)c(NC(=O)c4ccccc4C)cc3n2)c(C)c1	nt	nt	46.6%	12.2%	129.4%	37.3%
Cc1ccccc1CN1C(=O)c2ccccc2Sc2ccc(C(=O)NC3CCCCC3)cc21	nt	nt	-8.3%	4.4%	8.7%	4.5%
O=C(O)c1ccc(CN2C(=O)c3cccc4c([N+](=O)[O-])ccc(c34)C2=O)cc1	?	nt	?	1.9%	5.1%	50.1µM*
COC(=O)Cn1c(=O)oc2ccc(C)cc21	26.7µM*	1.3%	31.6µM*	-10.8%	-14.1%	-0.1%
Cc1nnnn1/C(=C\c1ccccc1)C(=O)OCC(=O)Nc1ccc(Cl)cc1F	-29.4%	4.5%	-14.9%	39.8µM*	13.4%	-2.3%
CSc1nc(COC(=O)NC(C)C)c(COC(=O)NC(C)C)n1Cc1ccccc1	2.4%	nt	nt	nt	nt	nt
Clc1ccc(-c2nnc3sc(-c4ccccn4)nn23)cc1	nt	1.9%	nt	nt	nt	11.8%
Cc1ccc(Sc2c(C)nn(-c3ccccc3)c2OC(=O)CC(C)C)cc1	nt	nt	15.7%	79.4µM*	76.7%	7.5%
CCN(CC)S(=O)(=O)c1ccc(N2CCOCC2)c(NC(=S)NC(=O)c2ccco2)c1	23.8µM*	-7.6%	?	?	?	-31.5%
CCN1CCc2nc3sc(C(=O)N4CCc5ccccc5C4)c(N)c3cc2C1	-16.9%	nt	79.4µM*	-14.0%	-19.0%	?
COc1ccc(-c2nnc(NC(=O)C3CC3)o2)cc1	-2.2%	nt	-10.5%	1.2%	40.6%	nt
Cc1sc2ccccc2[n+]1CC(=O)c1ccccc1	21.2µM*	2.9%	?	28.2µM*	-7.0%	?
CC[N+](C)(CC)CCOC(=O)C(O)(c1ccccc1)C1CCCCC1 (stereo not drawn)	-0.1%	4.4%	-6.5%	-0.5%	41.4%	-15.2%
SMILES	PLK1 PBD inh	L3MBTL1 block	JMJD2A Tudor	VDR inh	HP1b binding inh	BAZ2B block
CCN(CC)CCCN1C(=O)c2oc3ccccc3c(=O)c2C1c1cccs1 (stereo not drawn)	nt	nt	nt	nt	nt	-31.9%
CCc1cccc(NC(=O)CCn2c(=O)c3cccn3c3cccnc32)c1	nt	nt	-24.9%	-5.6%	28.7%	-3.7%
CCOC(=O)CNC(=O)CNC(=O)c1ccc(OC)cc1	-9.4%	4.7%	-11.3%	11.9%	10.0%	9.4%
O=S(=O)(Nc1cccc2ncccc12)c1cccs1	2.0%	-20.9%	56.2µM*	0.5%	31.0%	56.2µM*
O=C(CCCCC(=O)Nc1ccc(F)cc1)Nc1ccc(F)cc1	-2.7%	nt	-3.0%	-1.1%	25.2%	-19.2%
Oc1c(I)cc(I)c2cccnc12	?	-6.6%	56.2µM*	35.5µM*!	-19.7%	8.6%
CCCn1c2ccccc2c2cnn(CC(=O)Nc3ccccc3OC)c(=O)c21	nt	nt	-9.6%	7.2%	0.3%	3.9%
Cc1ccc(S(=O)(=O)NCc2ccccc2)cc1C(=O)NCC(=O)Nc1c(C)cccc1C	2.2%	nt	nt	nt	nt	nt
COCCN1C[C@@H](CO)O[C@@H](n2cnc3c(NCc4ccco4)ncnc32)C1	-6.1%	nt	nt	nt	nt	nt
CCC(Sc1nc2ccccc2c2nc(CCn3c(C)nc4ccccc43)nn12)C(=O)Nc1ccc(F)cc1 (stereo not drawn)	nt	nt	-20.3%	-9.0%	12.7%	-0.3%
NC(=O)c1nsc(C(=O)N(CC(=O)NCc2ccccc2)c2ccc(F)cc2)c1N	-1.6%	nt	2.8%	6.7%	19.3%	-2.4%
CCC(=O)Nc1ccc2nc(C3CC3)n(Cc3ccc(C(C)(C)C)cc3)c(=O)c2c1	11.9µM*	nt	?	?	5.6%	-4.1%
CC(C)(C)N(CC#CCC(O)(c1ccccc1)c1ccccc1)CCO	-1.8%	-0.2%	22.4µM*	-19.2%	-11.5%	79.4µM*
CCCn1c(SCC(=O)N2c3ccc(F)cc3CCC2C)nnc1-c1ccccn1 (stereo not drawn)	29.9µM*	-12.8%	70.8µM*	?	?	5.2%
CC(=O)Nc1ccc2nc(CN3CCC(CO)(CCc4ccccc4)CC3)ccc2c1	-4.8%	-18.9%	31.6µM*	9.5%	9.6%	-33.2%

From PubChem
